This is an account of results in PubChem BioAssay (NCI).

This is part of a sample that, as a whole, favours compounds with a hit. Of some 79,000 tested, about 15% had one in any assay. A number with no mark means an inactive call. The source made the active and inactive calls. No stated cut-off is given here; in the data, active means growth inhibition above about 70%; inactive means the rest. Where a SMILES comes first, the peptide text is derived from it. The star is where a group is joined. Trt = c1ccc(C(c2ccccc2)(c2ccccc2)*)cc1; Cbz = O=C(OCc1ccccc1)*

This test can be described thus: NCI Yeast Anticancer Drug Screen. Data for the mlh1 rad18 strain (AID 175). Conditions: S. cerevisiae mlh1 rad18 strain growth inhibition; at 50.0 µM; active compounds read high. The method, boiled down:
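Read-out is yeast growth inhibition, calculated against vehicle-only controls. The compound was applied to a strain engineered with DNA damage repair alterations.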
As for `N=C(N)SCCC(=O)O`, the growth inhibition was -56.6%.

Regarding `COC(=O)C(CO)NC(=O)C(CSC(c1ccccc1)(c1ccccc1)c1ccccc1)NC(=O)OCc1ccccc1` (stereo not given) (Cbz-Cys(Trt)-Ser-OMe; configuration not given here), the growth inhibition was 84.2% (active).

As to `CC1(C)N=C(N)N=C(N)N1c1cccc(OCCCOc2ccc([N+](=O)[O-])cc2)c1`, the growth inhibition was -26.4%.

Turning to `CCN(CC)CCN(CC)CC(=O)Nc1ccccc1Cl`, the growth inhibition was -14.2%.

With `O=c1[nH]c(N2CCN(c3ccccc3)CC2)nc2cc3ccccc3cc12`, the growth inhibition was -16.9%.

Turning to `c1ccc(-c2cnc(C3CCCCC3)o2)cc1`, the growth inhibition was 5.55%.

Consider `C[N+](C)(C)C=Nc1cccc2c1CCCC2`, for which the growth inhibition was 1.55%.

Take `COc1ncnc2c(NC3OC(CO)C(O)C3O)ncnc12` (stereo not given): the growth inhibition is -9.3%.

As to `Cn1c2cc(Cl)c(Cl)cc2nc2cc3c(cc21)c(Cl)c(=O)c1cc2cc(Cl)c(Cl)cc2cc13`, the growth inhibition was 20.3%.

Take `CN1C=C([N+](=O)[O-])C(N2CCOCC2)C1N1CCOCC1` (stereo not given): the growth inhibition was 20.9%.

Turning to `O=C1NCC(c2ccccc2)(C2CC2)O1` (stereo not given), the growth inhibition is -27.1%.

Turning to `CCOC(=O)c1noc(Oc2ccc(Cl)cc2Cl)n1`, the growth inhibition is 15.1%.

`CCCN(CCC)C(=S)S`: the growth inhibition was 14.4%.

Consider `CSc1ncnc2c1ccn2C1OC(COP(=O)(O)O)C(O)C1O` (stereo not given), for which the growth inhibition is -2.15%.

Turning to `O=C(O)c1c(Br)c(Br)c(Br)c(Br)c1C(=O)Nc1ccc([N+](=O)[O-])cc1`, the growth inhibition was -1.05%.

On to `Cc1ccc(N2C(=O)CSC2=S)cc1F`, for which the growth inhibition is 10.7%.

Take `Cc1ccc(C#N)c2c1CCC2`: the growth inhibition was 2.6%.

Take `CCOC(=O)/C=C/C(=O)OCC`: the growth inhibition was -2.65%.

Consider `COc1ccc(C(=O)C(CO)Oc2ccccc2OC)cc1OC` (stereo not given), for which the growth inhibition was -1.35%.

Regarding `O=C(O)CCC(=O)Nc1cc(C(F)(F)F)ccc1Cl`, the growth inhibition is 7.5%.

`Clc1ccc(OCc2nnc3n2N=C(c2ccc(Br)cc2)CS3)cc1`: the growth inhibition is 13.6%.

Regarding `CC(C)C(=O)C(F)(F)F`, the growth inhibition was -2.3%.

With `O=C(OC1C#CCSCC#C/C=C\1)c1ccc2c(c1)C(=O)c1ccccc1C2=O` (stereo not given), the growth inhibition is -61.6%.

Take `Cc1ccc2c(c1)Nc1ccccc1P2(=O)O`: the growth inhibition is -15.4%.

Turning to `NC(=O)SCC(=O)Nc1ccc2cccc3c2c1CC3`, the growth inhibition is 85.2% (active).

As to `CC1=CCC(CC(=O)O)C1(C)C` (stereo not given), the growth inhibition is -5%.

Regarding `O=C(NC(c1ccccc1)C(O)c1ccccc1)C(Cl)Cl` (stereo not given), the growth inhibition was 2.65%.

As to `O=C1c2ccccc2C(=O)c2c1cc1c(c2O)OCO1`, the growth inhibition is 46.9%.

Regarding `CCCCCCCCCCCCC(F)C(=O)OCC1OC(n2cc(C)c(=O)[nH]c2=O)CC1N=[N+]=[N-]` (stereo not given), the growth inhibition is 14.8%.

As to `CN1C(C)(C)NC(=S)C1(C)C`, the growth inhibition is -9.65%.

As for `NC(=S)N/N=C(\CCC(=O)Nc1ccccc1[N+](=O)[O-])CC(=O)c1ccco1`, the growth inhibition was 6.3%.

Take `CC(C)(C)CC(C)(C)NS(=O)(=O)NC(C)(C)CC(C)(C)C`: the growth inhibition is 0.7%.

For `O=C(O)c1cccc(Br)c1[N+](=O)[O-]`, the growth inhibition is -5.9%.

For the compound `CC(=O)NC(CSCN(C)c1nc(N(C)C)nc(N(C)C)n1)C(=O)O` (stereo not given), the growth inhibition is 13.8%.

`CN(C)CC1CCCCCCCCCC(CN(C)C)C1=O` (stereo not given): the growth inhibition is 66.7%.

As to `CCCCCCC(=O)C(=O)O`, the growth inhibition was 59.5%.

For `[N-]=[N+]=NC1(Cc2ccccc2)C(=O)Nc2ccccc2C1=O` (stereo not given), the growth inhibition is -16%.

As for `O=C(O)CCC1COc2ccccc2O1` (stereo not given), the growth inhibition was -9.35%.

With `O=C1NC(=O)C(F)(F)C1(F)F`, the growth inhibition is 4.35%.

`CC1(C)C/C(=C\c2ccc([N+](=O)[O-])cc2)C(=O)c2ccccc21`: the growth inhibition was 89% (active).
